High-throughput results: PubChem BioAssay, several laboratories
ABHD5 PLIN5 PPI – ABHD5-PLIN5 protein interaction inhibition; AID 602281; Split G. princeps luciferase complementation, luminescence, 4 h; actives 0.78% (n = 360,000); inhibition, % at 4 µM; Q00G26+Q8WTS1;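 active means inhibition above the mean inhibition across every tested compound plus 3 SD, cut at about 22% in these data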
Target sequence (Q00G26 whole entry, looked up): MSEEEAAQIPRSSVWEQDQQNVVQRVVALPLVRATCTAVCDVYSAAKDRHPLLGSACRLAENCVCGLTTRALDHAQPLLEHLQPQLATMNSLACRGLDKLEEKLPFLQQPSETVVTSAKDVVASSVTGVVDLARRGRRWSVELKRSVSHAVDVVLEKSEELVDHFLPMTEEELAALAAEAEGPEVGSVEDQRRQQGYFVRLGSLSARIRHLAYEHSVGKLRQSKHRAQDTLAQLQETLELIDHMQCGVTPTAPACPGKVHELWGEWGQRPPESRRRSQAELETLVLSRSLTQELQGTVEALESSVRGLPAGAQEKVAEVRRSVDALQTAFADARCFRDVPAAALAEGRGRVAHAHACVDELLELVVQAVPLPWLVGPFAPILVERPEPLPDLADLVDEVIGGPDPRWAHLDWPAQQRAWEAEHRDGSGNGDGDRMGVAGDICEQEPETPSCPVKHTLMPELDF
Target sequence (Q8WTS1 whole entry, looked up): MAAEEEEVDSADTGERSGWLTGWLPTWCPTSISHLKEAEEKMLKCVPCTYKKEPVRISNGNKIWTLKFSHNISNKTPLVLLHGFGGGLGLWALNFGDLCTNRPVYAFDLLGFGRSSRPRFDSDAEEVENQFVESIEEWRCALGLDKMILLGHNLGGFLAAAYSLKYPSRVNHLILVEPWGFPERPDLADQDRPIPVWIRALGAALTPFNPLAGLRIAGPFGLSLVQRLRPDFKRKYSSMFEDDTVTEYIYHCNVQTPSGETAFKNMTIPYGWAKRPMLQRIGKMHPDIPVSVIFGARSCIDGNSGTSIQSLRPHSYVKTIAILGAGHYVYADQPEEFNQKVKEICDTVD
Mdm2 MdmX PPI – inhibitors of human Mdm2/MdmX interaction; actives 3% (n = 330,000); SaOS-2 split-luciferase Mdm2/MdmX complementation, luminescence; inhibition, % at 8 µM; O15151+Q00987;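 active means inhibition of at least 50% at 8 µM in the primary screen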
CF NFkB inh – blocks PAF-induced NF-kB reporter in cystic fibrosis cells | KKLEB NF-kB-GFP reporter, GFP fluorescence overnight | inhibition, % at 5 µM | actives 0.86% (n = 360,000) | AID 588850;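 active means at least 50% inhibition at 5 µM, scaled per plate between neutral and stimulator controls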;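 further: PAF is a Pseudomonas aeruginosa culture filtrate used as stimulus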
HIF-2a inh – inhibitors of HIF-2a; 786-0 RCC cells HIF-2a reporter, luciferase luminescence, overnight; inhibition, % at 18.8 µM; actives 0.72% (n = 360,000); AID 624352;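 active means inhibition of the luminescence signal of 40% or more relative to plate controls, in a single-dose primary screen at 18.75 µM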
KKLEB cytotox – CF airway cell cytotoxicity counter-screen. actives 0.36% (n = 360,000). AID 602141. KKLEB CF airway cells viability, ATPlite luminescence, overnight; stronger effect = lower value; cells stimulated with P. aeruginosa culture filtrate. activity change (cytotoxicity), % at 5 µM;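 active means corrected activity change at or below -50% at 5 µM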
Peg3 prom inh-1 – inhibitors of Peg3 promoter | HeLa PEG-Prom luciferase reporter, luminescence, overnight | inhibition, % at 20 µM | actives 1.7% (n = 360,000) | AID 588405;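 active means inhibition of at least 50% at 20 µM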
Mdm2-MdmX conf – human Mdm2/MdmX binding inhibition, confirmed | inhibition, % at 8 µM | shares compounds with Mdm2 MdmX PPI | actives 55% (n = 10,000) | luminescent assay | AID 489028; in the data active means inhibition above about 40%
Full FLuc ctr – counter-screen for Mdm2/MdmX inhibitors: full-length luciferase. shares compounds with Mdm2 MdmX PPI. SaOS-2 full-length luciferase counterscreen, luminescence. inhibition, % at 8 µM. actives 77% (n = 6,200);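 active means mean inhibition at 8 µM reaching about 37%, which flags the compound as non-specific, limit read from the data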;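 further: p53-null SaOS-2 cells with luciferase driven by a doxycycline-inducible promoter; compound on cells about two nights before reading with doxycycline added after day one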
Peg3 prom inh-2 – confirmation of Peg3 promoter inhibitors. shares compounds with Peg3 prom inh-1. HeLa PEG-Prom luciferase reporter, luminescence, overnight. inhibition, % at 20 µM. actives 84% (n = 1,300). AID 602417;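 active means at 20 µM dose, 40% or more inhibition averaged across four replicates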
Each line names hits and unclear results; the compound was inactive in the other large screens (follow-up assays come after a bar, where shown). Sampled rows, rich in hits. Any-hit rate of the full collection: about 4.6%.

O=C(COC(=O)c1ccc(O)cc1O)Nc1nnc(-c2ccccc2)o1	none
CC12CCC(=O)C=C1CCC1C2CCC2(C)C1CCC2(O)C(=O)CO (configuration not stated)	none
O=C(Nc1nc2ccccc2[nH]1)c1ccccc1F	Mdm2 MdmX PPI 82, HIF-2a inh 75, Peg3 prom inh-1 93 | Mdm2-MdmX conf 81 | Full FLuc ctr 38 | Peg3 prom inh-2 81
O=C(CN1CCCC1)Nc1ccc(-c2nc3cc(NC(=O)CN4CCCC4)ccc3o2)cc1	Mdm2 MdmX PPI 92, Peg3 prom inh-1 71 | Mdm2-MdmX conf 64 | Full FLuc ctr 52 | Peg3 prom inh-2 92
O=C(/C=C/Nc1ccccc1Br)c1ccccn1	Mdm2 MdmX PPI 75, HIF-2a inh 85, Peg3 prom inh-1 90 | Mdm2-MdmX conf 76 | Full FLuc ctr inactive | Peg3 prom inh-2 87
CCOC(=O)N1CCN(C(=O)c2ccc3c(=O)n(Cc4ccc(Cl)cc4)c(=S)[nH]c3c2)CC1	none
Cc1cccc(/C=C2/Sc3ccc(C(=O)NCCN4CCCC4)cc3NC2=O)c1	Mdm2 MdmX PPI 72, Peg3 prom inh-1 94 | Mdm2-MdmX conf inactive | Peg3 prom inh-2 100
O=C(CCN1C(=O)/C(=C/c2ccc(F)cc2)SC1=S)N[C@@H](CO)Cc1ccccc1	Mdm2 MdmX PPI 82, Peg3 prom inh-1 79 | Mdm2-MdmX conf 61 | Full FLuc ctr 37 | Peg3 prom inh-2 72
Cc1ccc(-c2nnn(CC(=O)N(CC(=O)NC3CCCCC3)c3ccc(F)c(Cl)c3)n2)o1	none
Cc1ccc(C(C(=O)NCc2ccco2)N(C(=O)CNC(=O)c2cccs2)c2c(C)cccc2C)cc1 (configuration not stated)	Mdm2 MdmX PPI 52, Peg3 prom inh-1 66 | Mdm2-MdmX conf 53 | Full FLuc ctr 65 | Peg3 prom inh-2 inactive
CN1/C(=C\C=N\O)C(C)(C)c2ccccc21	none
CC(=O)Nc1cccc(NC(=O)CSc2nc(=O)n(CCN3CCOCC3)c3c2CCCC3)c1	none
N/C(=N\OC(=O)c1ccc(Cl)cc1Cl)c1ccccn1	Mdm2 MdmX PPI 52, KKLEB cytotox -68, Peg3 prom inh-1 68 | Mdm2-MdmX conf inactive | Full FLuc ctr 53 | Peg3 prom inh-2 inactive
c1ccc2c(c1)c1c(c3ccccc32)CN2CCCC2C1 (configuration not stated)	none (no result: Mdm2 MdmX PPI)
Cc1ccc(-c2nnn(CC(=O)N(CC(=O)NC3CCCCC3)c3ccccc3F)n2)o1	none
CCOC(=O)Cn1c(COc2ccccc2OC)[n+](C)c2ccccc21	none
Clc1ccc(CN2CCc3c([nH]c4ccccc34)C2)cc1Cl	Mdm2 MdmX PPI 96, Peg3 prom inh-1 81 | Mdm2-MdmX conf inactive | Full FLuc ctr 48 | Peg3 prom inh-2 inactive
Cc1ccc2[nH]c3c(c2c1)CCCC3NC(=O)CCl (configuration not stated)	Mdm2 MdmX PPI 80, CF NFkB inh 62, KKLEB cytotox -65, Peg3 prom inh-1 82 | Mdm2-MdmX conf inactive | Full FLuc ctr inactive | Peg3 prom inh-2 89
CCCc1ccc(C(=O)O/N=C(\N)c2ccccn2)cc1	Mdm2 MdmX PPI 63, HIF-2a inh 63, Peg3 prom inh-1 108 | Mdm2-MdmX conf 70 | Full FLuc ctr 61 | Peg3 prom inh-2 97
CC1=CC(C)[C@H](/C=N/n2c(=O)[nH]c3c([nH]c4ccc(Br)cc43)c2=O)C(C)C1 (some centres not stated)	Mdm2 MdmX PPI 98, Peg3 prom inh-1 93 | Mdm2-MdmX conf inactive | Peg3 prom inh-2 55
Cc1cc(C)cc(-n2c3ccc(NC(=S)NC4CCCCC4)cc3c(=O)n2C)c1	none (no result: Mdm2 MdmX PPI)
O=C(Nc1nnc(SCc2ccc(F)cc2)s1)c1cccnc1Cl	none
COc1ccc(NC(=O)NCc2ccc(Cl)cc2)cc1	none
N#Cc1cc(N2CCCCC2)c([N+](=O)[O-])cc1C#N	none
CN=c1scc(-c2ccccc2F)n1/N=C/c1ccc[nH]1	Mdm2 MdmX PPI 94, HIF-2a inh 92, KKLEB cytotox -55, Peg3 prom inh-1 91 | Mdm2-MdmX conf 98 | Full FLuc ctr inactive | Peg3 prom inh-2 92
CCc1ccccc1N(CC)C(=O)C1CCN(c2ncnc3c2nc2n3CCCCC2)CC1	Mdm2 MdmX PPI 64, Peg3 prom inh-1 56 | Mdm2-MdmX conf inactive | Peg3 prom inh-2 inactive
O=C(c1ccco1)N1CCN(C(=O)c2cnn(-c3ccc(Cl)cc3)c2C2CCNCC2)CC1	none
COc1cc2ccccc2cc1C(=O)N(CCN(C)C)c1nc2c(OC)ccc(OC)c2s1	Mdm2 MdmX PPI 61, Peg3 prom inh-1 66 | Mdm2-MdmX conf inactive | Full FLuc ctr 66 | Peg3 prom inh-2 67
CC(=O)NC(c1ccc(C)cc1)c1cc(Cl)c2cccnc2c1O (configuration not stated)	Mdm2 MdmX PPI 87, Peg3 prom inh-1 65 | Mdm2-MdmX conf 77 | Full FLuc ctr inactive | Peg3 prom inh-2 56
CCCCNC(=O)C(C)N(CCN(C)C)C(=O)CCCN1C(=O)NC(c2ccc([N+](=O)[O-])cc2)C(C(=O)OCc2ccccc2)=C1C (configuration not stated)	Mdm2 MdmX PPI 68, Peg3 prom inh-1 57 | Mdm2-MdmX conf inactive | Peg3 prom inh-2 inactive
O=C1COc2ccccc2C(c2nc3ccccc3[nH]2)N1Cc1ccccc1 (configuration not stated)	none (no result: Mdm2 MdmX PPI, CF NFkB inh, KKLEB cytotox, Peg3 prom inh-1)
CCCN(CC(=O)Nc1cc(Cl)cc(Cl)c1)CC(=O)Nc1ccc(F)c(F)c1F	Mdm2 MdmX PPI 52, Peg3 prom inh-1 87 | Mdm2-MdmX conf inactive | Peg3 prom inh-2 91
Nc1cnc(Nc2ccc(Br)cc2)nc1N	none
Cc1ccc(Cn2c(CCNc3nc(-c4ccc(Cl)c([N+](=O)[O-])c4)cs3)nc3cc(Cl)c(Cl)cc32)cc1	Mdm2 MdmX PPI 93, Peg3 prom inh-1 73 | Mdm2-MdmX conf inactive | Peg3 prom inh-2 inactive
CCc1ccc(NC(=O)/C(C#N)=C/c2cn(CC(=O)O)c3ccccc23)cc1	none
CC1CCN(c2nc(/C=C/c3ccccc3)nc3ccccc23)CC1	none
O=S(=O)(c1ccccc1)c1ncc(C(F)(F)F)cc1O	none
